Here are results for 43 sequences from publication PMC10726135, “HNF4α isoforms regulate the circadian balance between carbohydrate and lipid metabolism in the liver”.

Whole data set: some 18,000 sequences, median “log2 normalized intensity” near 0.36, cut for the highest 2% near 7.3. Shown is part of a subset that was picked to be rich in the highest values.

The experiment has as its target T1, HNF4alpha8 (COS-7 nuclear extract) (Homo sapiens, UniProt P41235-5 1-452).
T1 sequence: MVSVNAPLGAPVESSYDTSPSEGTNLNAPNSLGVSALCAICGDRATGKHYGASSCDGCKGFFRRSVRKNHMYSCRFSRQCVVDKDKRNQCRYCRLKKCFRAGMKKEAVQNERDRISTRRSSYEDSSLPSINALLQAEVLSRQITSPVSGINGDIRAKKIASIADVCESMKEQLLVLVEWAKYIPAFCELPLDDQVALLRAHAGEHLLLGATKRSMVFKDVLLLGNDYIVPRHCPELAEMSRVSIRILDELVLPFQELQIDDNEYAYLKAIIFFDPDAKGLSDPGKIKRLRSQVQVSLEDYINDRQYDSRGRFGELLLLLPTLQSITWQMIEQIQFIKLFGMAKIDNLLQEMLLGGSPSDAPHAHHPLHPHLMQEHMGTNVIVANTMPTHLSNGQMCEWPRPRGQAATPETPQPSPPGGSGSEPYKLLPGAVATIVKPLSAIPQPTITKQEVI
Briefly: protein-binding microarray; COS-7 nuclear extract on double-stranded Agilent 4x180k PBM; binding buffer, salt, pH and temperature not given in the material; high values mean tight binding. The note with it: chain copies: 2; label: 3' end of strand 1 on the slide; dsDNA, one strand shown. Put shortly:
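Nuclear extracts came from COS-7 cells transiently transfected by CaPO4 with a human HNF4α isoform expression vector. They were applied to a custom Agilent SurePrint G3 4x180k array of ~60-nt oligonucleotides, made double-stranded, with ~44,000 test sequences spotted in quadruplicate. Bound HNF4α was imaged at 2-µm resolution on an Agilent G2565CA scanner. Binding signal was taken as background-corrected, normalized gProcessedSignal from Agilent software.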
In the case of “GTCAGAGTGCTGCATGCAAAAAGGCTGACCGCCTAGGGAGATTAGAGTATCGGTCGA”, the binding signal was 1.75 log2 normalized intensity.
Next, “CACAGAGCAAAGGTCATGCATAGAAGTATGGCCTAGGGAGATTAGAGTATCGGTCGA”: 4.43 log2 normalized intensity; “AGCAATCATATATGCATTTGTCTCAGGTGGGCCTAGGGAGATTAGAGTATCGGTCGA”: 1.26 log2 normalized intensity; “GGACTTCTCTGCCCTCTTCCCTCTACCTCTGCCTAGGGAGATTAGAGTATCGGTCGA”: 1.97 log2 normalized intensity.
To “GACCATGTGATGTGAAGAGTGTGGACTTTCGCCTAGGGAGATTAGAGTATCGGTCGA” belongs 4.87 log2 normalized intensity; to “TTTCATTCCACTGACTTGCAACCTTTGCCCGCCTAGGGAGATTAGAGTATCGGTCGA”, 7.51 log2 normalized intensity; to “AGCAAACACAAACTATGACCTTTGAAACTTGCCTAGGGAGATTAGAGTATCGGTCGA”, 7.82 log2 normalized intensity.
Next, “ATTAGAGAACATGTACTTTGTACTGCTTATGCCTAGGGAGATTAGAGTATCGGTCGA”: 4.99 log2 normalized intensity.
With “CTGGATGACCTTTGTCCTGGCACAACTGGAGCCTAGGGAGATTAGAGTATCGGTCGA”, the binding signal amounted to 6.78 log2 normalized intensity.
Next, “CCATCAGTGGACTTTGACCTTGTTTTCAATGCCTAGGGAGATTAGAGTATCGGTCGA”: 9.54 log2 normalized intensity; “ATGCCCAAATGAATAATCCCCTCCTGGACTGCCTAGGGAGATTAGAGTATCGGTCGA”: 3.33 log2 normalized intensity; “GCCTCCATTAATTAACCTTTGAGCTGGGTGGCCTAGGGAGATTAGAGTATCGGTCGA”: 5.22 log2 normalized intensity.
Next, “AATCAAACTGAACTTTGAAACAAGCCCATCGCCTAGGGAGATTAGAGTATCGGTCGA”: 3.87 log2 normalized intensity.
Next, “GGAATGAGCAGGAACCTTGTGGTGGTGAAAGCCTAGGGAGATTAGAGTATCGGTCGA”: 0.216 log2 normalized intensity; “TAAGTCACTGGGCTGATGACCTTTGACTGAGCCTAGGGAGATTAGAGTATCGGTCGA”: 7.85 log2 normalized intensity.
In the case of “TATAGTTTATCTACCTTTGTACCTTTAGTAGCCTAGGGAGATTAGAGTATCGGTCGA”, the binding signal turned out to be 4.65 log2 normalized intensity.
Next, “CTAGCCCCGCCCAGATGTCTGGCTAAGACCGCCTAGGGAGATTAGAGTATCGGTCGA”: 3.43 log2 normalized intensity; “CAGGAGTCGGGAGGTAGGGGTGGCGGGTTGGCCTAGGGAGATTAGAGTATCGGTCGA”: 0.403 log2 normalized intensity.
Next, “CCCTGGTCTCTCTTACCCAACCAAAAACAAGCCTAGGGAGATTAGAGTATCGGTCGA”: 3.38 log2 normalized intensity; “AAGGTCAGCAAGCCTGGAGTTCTGATGTTCGCCTAGGGAGATTAGAGTATCGGTCGA”: 0.91 log2 normalized intensity; “TCAGAAACAGGAATTCAAAGGTGCAAAGGTGCCTAGGGAGATTAGAGTATCGGTCGA”: 2.84 log2 normalized intensity.
For “AGTTTGCCACGGTCAGCAATGTGGACTTTGGCCTAGGGAGATTAGAGTATCGGTCGA”, the binding signal is 6.83 log2 normalized intensity.
To “AGTTTTGCAACATACTGAAAAAGGGTTGTGGCCTAGGGAGATTAGAGTATCGGTCGA” belongs 1.23 log2 normalized intensity.
Next, “GTGGGAGAAAGCTTTGGACTTTGGGCTGTGGCCTAGGGAGATTAGAGTATCGGTCGA”: 6.47 log2 normalized intensity; “TGGGCTCCTGCCTTGGAGAAGTGAACTTTGGCCTAGGGAGATTAGAGTATCGGTCGA”: 5.62 log2 normalized intensity.
To “AAAGTTCTGCTGAGTATCCAAAGGTCAGTGGCCTAGGGAGATTAGAGTATCGGTCGA” belongs 6.24 log2 normalized intensity; to “TGGCTAAGACAGGGGCTATTTCTGACCTTTGCCTAGGGAGATTAGAGTATCGGTCGA”, 7.32 log2 normalized intensity; to “TGAATCCTCTTTGAGTCTGGTGTTCTCTTGGCCTAGGGAGATTAGAGTATCGGTCGA”, 1.65 log2 normalized intensity.
“TTCGGTGCTGACCTTTGTTCACATTTGTGCGCCTAGGGAGATTAGAGTATCGGTCGA”: the binding signal came to 5.96 log2 normalized intensity.
Next, “CTTGGCTGTGTCCCTTGACCAAAGGTCACTGCCTAGGGAGATTAGAGTATCGGTCGA”: 7.67 log2 normalized intensity.
To “TATGCTCTCTCTCCACCTGGAGGGACTTTGGCCTAGGGAGATTAGAGTATCGGTCGA” belongs 3.06 log2 normalized intensity; to “TGAGACATGAATCCATCCCACCTCACTTATGCCTAGGGAGATTAGAGTATCGGTCGA”, 1.12 log2 normalized intensity.
To “TGAGCCATCCTGAACAAATGTACTGGATATGCCTAGGGAGATTAGAGTATCGGTCGA” belongs -0.391 log2 normalized intensity.
“CTTTAACGACCTTTGGACTTGAATTATCCTGCCTAGGGAGATTAGAGTATCGGTCGA”: the binding signal was 8.83 log2 normalized intensity.
Take “CATTCTCTAATCAGGTCGCTGCCTGCCCCTGCCTAGGGAGATTAGAGTATCGGTCGA”: the binding signal is 3.39 log2 normalized intensity.
To “TTCAGAAGACTTCCTGGCCTCTCTGCAAATGCCTAGGGAGATTAGAGTATCGGTCGA” belongs -0.39 log2 normalized intensity.
To “GGGTCCTGGCAGCACCTGAAGAATTTGGACGCCTAGGGAGATTAGAGTATCGGTCGA” belongs 1.76 log2 normalized intensity; to “GAAGGAGAGAGAGGGAGAGTGGCCTTTGGAGCCTAGGGAGATTAGAGTATCGGTCGA”, 4.12 log2 normalized intensity.
“GAGGACTTTGGCCTTTTGTGAGATATGGACGCCTAGGGAGATTAGAGTATCGGTCGA”: the binding signal came to 4.16 log2 normalized intensity.
Take “ACTTTGACCTTGGCACTGAAGAATGTCTAAGCCTAGGGAGATTAGAGTATCGGTCGA”: the binding signal was determined as 2.09 log2 normalized intensity.
For the sequence “CTTGTCTTATCAGCAGGGTCTTTTTGACCTGCCTAGGGAGATTAGAGTATCGGTCGA”, the binding signal came out at 4.79 log2 normalized intensity.
With “ATTTATCAAGATGAACTTTGACCCACCTACGCCTAGGGAGATTAGAGTATCGGTCGA”, the binding signal is 8.8 log2 normalized intensity.
Next, “AAAGGGCAAAGGTCAGCTCATTCCCTAGGGGCCTAGGGAGATTAGAGTATCGGTCGA”: 6.71 log2 normalized intensity.
